# Compound activity: PubChem BioAssay, several laboratories
# This is a sample that favours compounds with a hit; in the whole collection about 5.2% have one here.
# CR mimetic SO = yeast age-related superoxide inhibition as caloric restriction mimetic; S. cerevisiae aged cells, superoxide DHE fluorescence; hits give low values; superoxide response (% of plate mean), % at 10 µM; 0.18% of 330,000 active; AID 2690;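 active = superoxide response under a set limit, about three screen SD below normal, cut at about 65% in these data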;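 note: yeast aged for seven days with compound at 30 °C before DHE staining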
# M18AAP inhibitor = blocks P. falciparum M18 aspartyl aminopeptidase. recombinant PfM18AAP, H-Glu-NHMec fluorogenic cleavage. inhibition, % at 7.35 µM. 1.2% of 290,000 active. AID 1822;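 active = inhibition above the campaign mean inhibition over all tested compounds plus 3 SD, cut at about 28% in these data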
# NRP1-CendR mod = modulators of CendR peptide binding to human neuropilin-1. O14786. FAM-RPARPAR peptide binding to NRP-1, fluorescence polarization. inhibition, % at 25 µM. 0.85% of 360,000 active;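 active = inhibition or corrected inhibition above about 18%, plus a signal ratio from 0.5 to 1.5, limit read from the data, passing the limit was not always enough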
# ALR inh = blocks human ALR sulfhydryl oxidase activity. purified ALR, DTT oxidation, H2O2 HRP-luminol luminescence. 3.8% of 290,000 active. P55789. inhibition, % (no concentration beside the values);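 active = mean replicate inhibition above about 79%, with every replicate also reaching it, limit read from the data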
# Target sequence (P55789 whole entry, looked up): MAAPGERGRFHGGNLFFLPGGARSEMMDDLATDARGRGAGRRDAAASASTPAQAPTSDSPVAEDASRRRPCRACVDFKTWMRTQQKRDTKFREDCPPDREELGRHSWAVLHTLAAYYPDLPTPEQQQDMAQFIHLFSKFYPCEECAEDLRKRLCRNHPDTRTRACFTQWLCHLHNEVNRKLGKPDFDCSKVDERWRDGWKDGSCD
# A3G deaminase = inhibitors of human APOBEC3G DNA deaminase. 0.28% of 330,000 active. inhibition, % at 20 µM. Q9HC16. recombinant A3G, ssDNA deamination FAM/TAMRA fluorescence;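 active = inhibition of at least 40% at 20 µM, with no more than 30% in the related APOBEC3A deaminase screen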
# A3A deaminase = blocks human APOBEC3A ssDNA deamination. P31941. recombinant A3A, FAM/TAMRA ssDNA deamination fluorescence. inhibition, % at 20 µM. 0.41% of 330,000 active;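 active = at least 40% inhibition at 20 µM here, with at most 30% in a related deaminase screen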
# Target sequence (P31941 whole entry, looked up): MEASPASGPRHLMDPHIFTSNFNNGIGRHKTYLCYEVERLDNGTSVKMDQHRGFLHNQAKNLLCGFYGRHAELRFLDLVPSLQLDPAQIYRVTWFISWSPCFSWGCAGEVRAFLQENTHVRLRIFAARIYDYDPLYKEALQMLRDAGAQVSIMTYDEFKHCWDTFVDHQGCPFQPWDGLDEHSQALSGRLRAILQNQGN
# A number is an active result; – = inactive; · = no result shown.
SMILES,CR mimetic SO,M18AAP inhibitor,NRP1-CendR mod,ALR inh,A3G deaminase,A3A deaminase
CC(C)S(=O)(=O)C1=NSC2=NC(=O)/C(=C\c3ccc(-c4ccccc4)o3)C(=N)N21,–,–,–,–,·,·
Nc1cc2c(cc1Br)-c1c(C(=O)O)cccc1C2O (stereo not drawn),·,·,–,·,·,·
Cc1cc(=O)[nH]c(SCC(=O)Nc2nc3c(s2)CCCC3)n1,–,–,–,98.9,–,–
O=C(CN1C(=O)c2ccccc2C1=O)NC1CCC(O)CC1 (stereo not drawn),–,·,25,–,–,–
COc1ccc(OC)c2[nH]c(=O)c(CCNS(=O)(=O)c3ccccc3)cc12,–,–,–,·,–,–
CCc1nnc(NS(=O)(=O)c2ccc(NC(=O)OC)cc2)s1,–,–,–,98,–,–
Cc1cc(NCc2ccccn2)nc2ccccc12,–,–,–,84,–,–
O=C(CSc1ccc([N+](=O)[O-])cc1)NCC1CCCCC1,–,–,26,–,–,–
COC(=O)C(Cc1ccccc1)NC(=O)CC(C)CC(=O)Nc1ccc(OC)cc1OC (stereo not drawn),–,–,–,–,–,–
COc1ccc(NC(=O)Nc2ccc(O)c3ccccc23)cc1,–,·,·,–,–,–
O=C(NNC1=C(C(=O)C(F)(F)F)CCC1)c1ccccc1O,–,–,–,87,–,–
CSc1ncccc1C(=O)OCC(=O)Nc1ccc(Cl)cn1,–,·,–,–,–,–
O=S1(=O)CCOC[C@H](Cc2ccccc2)N1Cc1ccc(Cl)cc1,·,·,29.2,–,–,–
Cc1ccc(NNC(=O)c2snnc2C)cc1Cl,–,–,–,·,–,–
CC(NC(=O)Nn1cnnc1)(C(F)(F)F)C(F)(F)F,–,–,–,–,–,–
O=C(NCc1ccccc1)c1ccc(N2CCC3(CC2)CC(c2ccc(Cl)cc2)=NO3)c([N+](=O)[O-])c1,–,–,30.9,–,–,–
CC(C)(C)c1ccc(OC(=O)c2ccc3snnc3c2)cc1,–,–,–,–,–,–
O=C(NC(=S)Nc1cccc2c(O)cccc12)c1ccco1,–,–,–,99.4,–,–
NC(=O)c1ccc(NC(=O)CSC(=O)c2ccccc2)cc1,–,·,–,98.5,–,–
CNc1cncc(-c2ccccc2NC(C)=O)n1,·,·,32.3,·,·,·
NC(=O)c1ccccc1NC(=O)Nc1cccc2ccccc12,–,–,–,–,–,–
COc1ccncc1-c1csc(C(O)c2ccccc2)n1 (stereo not drawn),·,·,23,·,·,·
COc1ccccc1C(=O)OCC(=O)NC1CCCC1,–,–,–,–,–,–
N#C/C(=C\c1ccc(C(=O)O)cc1)S(=O)(=O)c1cc(Br)ccc1Br,–,–,–,92,–,–
Cc1cc2oc(=O)cc(CN3CCN(Cc4ccc5c(c4)OCO5)CC3)c2cc1C,–,–,–,–,–,–
SMILES,CR mimetic SO,M18AAP inhibitor,NRP1-CendR mod,ALR inh,A3G deaminase,A3A deaminase
CCc1cc(-c2n[nH]c(=S)n2C(C)c2ccccc2)cs1 (stereo not drawn),–,–,–,94,–,–
CC(C)c1ccc(C2c3[nH]c4ccccc4c3C[C@H]3C(=O)N(c4ccccc4C(=O)N4CCC[C@@H]4C(=O)O)C(=O)N23)cc1 (stereo partly drawn),–,–,–,97.9,–,–
Cc1ccc(CN2CCN(Cc3ccncc3)CC2CCO)o1 (stereo not drawn),–,–,–,·,–,–
CCC(CC)C(=O)N1CCN(c2ccccc2)CC1,–,–,–,98.2,–,–
CCOC(=O)N1CCN(c2c(NCCCN(C)c3ccccc3)c(=O)c2=O)CC1,–,–,–,99.2,–,–
COc1cc(CN2CCC(C(=O)NCCC(C)C)CC2)ccc1OCc1ccccc1,–,–,–,–,–,–
c1ccc2c(c1)-c1cccc3c1c-2cc1ccccc13,–,·,·,–,–,–
CC(=O)c1ccc(N2CCN(C(=O)Cc3cccs3)CC2)cc1,–,–,–,–,–,–
COCCCNC(=O)CCc1nnc(Cc2ccc(-c3ccccc3)cc2)o1,–,–,–,·,–,–
O=C(COC(=O)CNS(=O)(=O)c1ccc(Br)cc1Cl)Nc1ccc(N2CCOCC2)cc1,–,·,–,99,–,–
O=c1c(C(c2ccc(Cl)cc2)c2c(O)nc3n(c2=O)CCS3)c(O)nc2n1CCS2,–,–,–,98,–,–
O=C1NC(C(=O)O)=CC(c2ccc([N+](=O)[O-])cc2)N1 (stereo not drawn),–,–,–,78.1,–,–
Cc1cc(C)n(CCC(=O)N/N=C/c2ccc(O)cc2)n1,–,–,–,98.6,–,–
Cc1cc(C)cc(C(=O)NC(CC(N)=O)c2ccc(N3CCN(c4ccccc4)CC3)c([N+](=O)[O-])c2)c1 (stereo not drawn),–,–,–,–,–,–
COc1ccccc1CN1C(=O)c2ccccc2C1C(=O)NC1CCC(C)CC1 (stereo not drawn),–,–,–,82,–,–
